High-throughput results deposited in PubChem BioAssay by National Center for Advancing Translational Sciences (NCATS).
HTT aggregate = mutant huntingtin aggregation inhibition; Potency, µM (titrated, usually from 46.1 µM), most hits filed as inhibitors; 220,000 compounds, 1.1% hits; PC12 HttQ103-GFP aggregates, Acumen cytometry, 40 h; AID 1688; also: nearly all actives have a fitted effect of over 60% in size
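Ecdysone-promoter PC12 model expressing HTT exon 1 Q103 fused to GFP, induced by tebufenozide at 100 nM final. Compounds titrated; aggregates sized 1–25 µm scored on a 488 nm laser cytometer.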
CBFb-RUNX1 inh = CBF-beta/RUNX1 interaction disruption | Q01196+Q13951 | Potency, µM (highest dose often 59.8 µM), hits mostly inhibitors | AID 1477 | 230,000 tested, under 10 active | AlphaScreen CBFb-His/RUNX1-biotin binding, biochemical
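AlphaScreen proximity signal reports loss of binding between His-tagged CBF-beta and biotin-labelled RUNX1, each at 30 nM. Proteins are pre-associated for 20 minutes, compounds added for 15 minutes, then beads for 90 minutes, all at ambient temperature.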
ALDH1A1 block = blocks purified human ALDH1A1 activity; P00352; Purified ALDH1A1, NADH fluorescence, propionaldehyde substrate; Potency, µM (series often up to 75.3 µM), actives largely listed as inhibitors; 220,000 compounds, 7.3% hits; active = well fitted inhibition curve with a large enough effect, not every such curve was filed as active; inconclusive = small, poorly fitted or top-dose-only effect, or another doubt; inactive = no such curve, though single readings can be large or run the other way
Target sequence (P00352 whole entry, looked up): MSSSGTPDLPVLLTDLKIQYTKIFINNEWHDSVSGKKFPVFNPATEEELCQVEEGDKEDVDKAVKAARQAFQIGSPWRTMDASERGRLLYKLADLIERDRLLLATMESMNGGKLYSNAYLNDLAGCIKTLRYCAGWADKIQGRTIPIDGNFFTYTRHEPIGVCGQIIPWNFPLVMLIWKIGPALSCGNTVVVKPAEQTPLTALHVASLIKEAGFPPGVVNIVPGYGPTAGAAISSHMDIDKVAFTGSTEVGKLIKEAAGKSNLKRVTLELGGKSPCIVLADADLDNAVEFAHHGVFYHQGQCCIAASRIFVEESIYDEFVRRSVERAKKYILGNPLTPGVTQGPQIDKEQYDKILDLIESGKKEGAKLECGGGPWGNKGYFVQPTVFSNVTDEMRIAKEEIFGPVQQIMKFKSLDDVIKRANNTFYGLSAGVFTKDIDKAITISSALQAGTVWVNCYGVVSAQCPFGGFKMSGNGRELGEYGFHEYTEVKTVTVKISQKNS
PNC inhibitor = perinucleolar compartment assembly inhibition; 140,000 compounds, 3.1% hits; activity change (PNC), negative = inhibition, % at 10 µM; PC3M PTB-GFP, PNC prevalence imaging, 16 h; stronger effect = lower value;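 active = readout at or below -70, meaning at least 70% loss of cells showing the perinucleolar compartment, a nuclear body marking cancer cells; inconclusive = readout between -30 and a set limit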
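Compounds are pinned in duplicate onto adhered PC3M cells stably expressing GFP-tagged PTB and incubated 16 h at 37 C. Cells are then fixed, nuclei stained with Hoechst, and PNC-positive cells counted.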
HPGD inh = inhibitors of human 15-hydroxyprostaglandin dehydrogenase (HPGD) | P15428 | purified HPGD, NADH fluorescence kinetic, PGE2 substrate | Potency, µM, actives largely listed as inhibitors | 150,000 compounds, 4.3% hits; active = well fitted inhibition curve with a large enough effect, not every such curve was filed as active; inconclusive = small, poorly fitted or top-dose-only effect, or another doubt; inactive = no such curve, though single readings can be large or run the other way
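20 nM HPGD preincubated 15 min at room temperature with compound in 50 mM Tris-HCl pH 8, 0.01% Tween 20. Started with 1 mM NAD+ and 30 uM prostaglandin E2; NADH fluorescence (360/450 nm) read 5 times over 30-s intervals, last minus first.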
HTT ATP protect = protects HTT-Q103 PC12 cells, measured by ATP; PC12 HTT-Q103 induced, cytoprotection, ATP luminescence, 40 h; Potency, µM (highest dose often 56.4 µM), hits mostly activators; 230,000 compounds, 0.14% hits; AID 1471; also: nearly all actives have a fitted effect of over 45% in size
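Quantitative HTS on tebufenozide-induced (100 nM) PC12 cells expressing HTTQ103 exon 1–GFP; compounds tested as a concentration series; survival measured via cellular ATP.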
A number is an active result; [ ] = remark or other dose. Sampled rows, rich in hits. Any-hit rate of the full collection: about 11%. Unless noted, calls follow the shape of the dose curve; as a rule, active = well fitted curve in the direction sought with a large enough effect; inconclusive = small, poorly fitted or top-dose-only effect, or another doubt; inactive = no such curve, though single readings can be large; an effect the other way counts as inactive or inconclusive.

N=c1n(CC(=O)c2ccc([N+](=O)[O-])cc2)c2ccccc2n1Cc1ccccc1Cl was read as HTT aggregate inactive, CBFb-RUNX1 inh inactive, ALDH1A1 block inactive, PNC inhibitor -87.8 and HPGD inh inactive.
For CC[n+]1c(/C=C/C=C/N(C(C)=O)c2ccccc2)sc2cc(OC)ccc21 the results were HTT aggregate inconclusive, CBFb-RUNX1 inh inconclusive, ALDH1A1 block inconclusive, PNC inhibitor inconclusive, HPGD inh inactive and HTT ATP protect inactive[10 µM].
For COc1ccc(-c2nc3cnc(N(C)C)nc3n(CCC#N)c2=O)cc1 the results were ALDH1A1 block inconclusive and HTT ATP protect inactive.
CCN(CC)C(=O)C1CCN(c2ncnc3c2cnn3-c2ccc(C)cc2C)CC1 was read as HTT aggregate inactive, CBFb-RUNX1 inh inactive, ALDH1A1 block 10µM, PNC inhibitor inactive, HPGD inh 22.4µM and HTT ATP protect inactive.
Screening O=C(CCl)Oc1ccc2occ(C(=O)c3cccs3)c2c1 returned HTT aggregate inactive[9.22 µM], CBFb-RUNX1 inh inactive, ALDH1A1 block 0.79µM, PNC inhibitor inactive, HPGD inh inactive and HTT ATP protect inactive.
Screening Cc1cc2nc(CCN(Cc3cccnc3)C(=S)Nc3ccccc3)[nH]c2cc1C returned HTT aggregate inactive, CBFb-RUNX1 inh inactive, ALDH1A1 block inconclusive, PNC inhibitor -86, HPGD inh inactive and HTT ATP protect inactive[10 µM].
`COc1cccc(-c2ccc3ncnc(Nc4ccccc4)c3c2)c1` gave ALDH1A1 block inactive and HTT ATP protect inactive.
`CCN(CC)C(=N)/C(C#N)=N/Nc1ccc(C)cc1` gave HTT aggregate inactive[9.22 µM], CBFb-RUNX1 inh inactive and HTT ATP protect inactive[10 µM].
Screening Cc1cc(=O)oc2c1ccc1oc(/C(=N/O)c3ccccc3)c(C)c12 returned HTT aggregate inconclusive, CBFb-RUNX1 inh inactive, ALDH1A1 block inconclusive, PNC inhibitor inactive, HPGD inh 13µM and HTT ATP protect inactive[10 µM].
Cc1cccc(C#N)c1NC1=CC(=O)CC(C)(C)C1 was read as HTT aggregate inactive[9.22 µM], CBFb-RUNX1 inh inactive, ALDH1A1 block 7.9µM, PNC inhibitor inactive, HPGD inh inactive and HTT ATP protect inactive[0.074 µM].
C[S+](C)CC[C@H](N)C(=O)O was read as HTT aggregate inactive and HTT ATP protect inactive.
`CC1(C)C(=O)NC2=C1C(=O)C(=O)c1ccccc12` gave CBFb-RUNX1 inh inactive, ALDH1A1 block 28µM, HPGD inh inactive and HTT ATP protect inactive.
CCN(CC)S(=O)(=O)N1CCC(C(=O)NCC2COc3ccccc3O2)CC1 (stereo not drawn) was read as HTT aggregate inactive, CBFb-RUNX1 inh inactive, ALDH1A1 block 2.51µM, PNC inhibitor inactive, HPGD inh inactive and HTT ATP protect inactive[0.074 µM].
`COc1ccc(C(=O)Nc2ccc3oc(-c4cccc(Cl)c4)cc(=O)c3c2O)cc1` gave HTT aggregate inactive[9.22 µM], CBFb-RUNX1 inh inactive and HTT ATP protect inactive[10 µM].
For c1ccc(-c2nc(-c3cccc4ccccc34)c(NC3CCCCC3)o2)cc1 the results were CBFb-RUNX1 inh inactive, ALDH1A1 block inactive, HPGD inh inactive and HTT ATP protect inactive.
`Cc1ccc(S(=O)(=O)N(C)Cc2ccc(-c3nnco3)cc2)cc1` gave HTT aggregate inactive, CBFb-RUNX1 inh inactive, ALDH1A1 block inactive, PNC inhibitor inactive, HPGD inh inconclusive and HTT ATP protect inactive.
For Cc1ccc(NC(=O)CSc2nc3ccccc3c(=O)n2CCCC(=O)N2CCCC2)cc1 the results were HTT aggregate inactive, CBFb-RUNX1 inh inactive, ALDH1A1 block inconclusive, PNC inhibitor inconclusive, HPGD inh inactive and HTT ATP protect inactive.
`Cc1ccc(N2C(=O)C3C4C=CC(CNC(=S)N5CCN(c6ccccc6)CC5)(O4)C3C2=O)cc1` (stereo not drawn) gave HTT aggregate inactive, CBFb-RUNX1 inh inactive, ALDH1A1 block 0.631µM and HTT ATP protect inactive.
